# PubChem BioAssay (EPA / NIEHS)
# Activity calls are given as the source filed them. Rule for the calls: active = hit-call score of the fitted dose curve at least 0.9, where 1 is the maximum; inactive = score below 0.9.
# Target: Cellular tumor antigen p53 (Homo sapiens) (UniProt P04637)
# Assay: ATG_p53_CIS: Attagene CIS-FACTORIAL HepG2 Assay for human p53 Transcription Factor (AID 2282994)
# Conditions: HepG2 p53 cis-element reporter, Attagene mRNA; actives raise or lower the signal
# How it was run: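 Endogenous p53 activity read in transiently transfected HepG2 from a cis-element-driven reporter transcript after 24 h exposure. RNA reverse-transcribed, PCR-amplified, fluorescently labelled and sized by capillary electrophoresis; gain or loss fitted against DMSO baseline.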
# Sequence of Cellular tumor antigen p53 (Homo sapiens) (P04637 whole entry, looked up): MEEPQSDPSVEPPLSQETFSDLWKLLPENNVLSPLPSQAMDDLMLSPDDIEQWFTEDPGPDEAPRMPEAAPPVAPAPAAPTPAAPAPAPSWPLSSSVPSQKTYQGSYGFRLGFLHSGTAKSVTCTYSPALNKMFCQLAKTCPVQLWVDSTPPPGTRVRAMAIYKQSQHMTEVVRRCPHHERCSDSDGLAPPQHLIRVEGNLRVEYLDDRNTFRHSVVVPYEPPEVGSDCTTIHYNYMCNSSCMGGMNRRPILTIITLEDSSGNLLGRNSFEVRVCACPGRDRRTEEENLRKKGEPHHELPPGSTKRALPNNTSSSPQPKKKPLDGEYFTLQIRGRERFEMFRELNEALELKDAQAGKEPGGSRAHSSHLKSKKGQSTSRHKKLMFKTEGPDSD
SMILES,outcome,AC50
Clc1ccc(C(c2ccc(Cl)cc2)C(Cl)(Cl)Cl)cc1,inactive,
Nc1ccc(Oc2ccc(N)cc2)cc1,inactive,
ClC1=C(Cl)[C@]2(Cl)[C@H]3[C@H]([C@@H]4C=C[C@H]3C4)[C@@]1(Cl)C2(Cl)Cl,inactive,
CCCCCOC(=O)c1ccccc1C(=O)OCCCCC,inactive,
CC(C)(C)C(O)(CCc1ccc(Cl)cc1)Cn1cncn1 (centres undefined),inactive,
Brc1ccc(Oc2ccccc2)cc1,inactive,
ClC1=C(Cl)C2(Cl)C3C(Cl)C=CC3C1(Cl)C2(Cl)Cl (centres undefined),,100 µM (active)
CCC(C)c1ccc(O)cc1 (centres undefined),inactive,
c1ccc2c(c1)oc1ccccc12,inactive,
CCC12COCN1COC2,inactive,
c1ccc2c(c1)-c1cccc3cccc-2c13,inactive,
Nc1ccc(Cl)cc1N,,8.6 µM (active)
CN(C)C(=O)Nc1ccc(Cl)cc1,inactive,
CCCCCCCCOC(=O)c1ccc(C(=O)OCCCCCCCC)c(C(=O)OCCCCCCCC)c1,inactive,
CN(C)c1ccc(C(=O)c2ccc(N(C)C)cc2)cc1,inactive,
Clc1ccc(C(c2ccc(Cl)cc2)C(Cl)Cl)cc1,inactive,
Nc1ccc(Cc2ccc(N)cc2)cc1,inactive,
Cc1cccc(N)c1N,inactive,
O=P(OCCCl)(OCCCl)OCCCl,inactive,
O=Cc1ccco1,inactive,
c1ccc(NNc2ccccc2)cc1,inactive,
Oc1ccccc1Cl,inactive,
O=[N+]([O-])c1ccc(Oc2ccc(Cl)cc2Cl)cc1,inactive,

# Read-out: not listed separately
# Assay: BSK_3C_TissueFactor: BioMAP Diversity Plus: 3C Assay for Tissue Factor Biomarker Activity (AID 2282997)
# Conditions: BioMAP 3C HUVEC, tissue factor biomarker readout; actives raise or lower the signal
# How it was run: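 Readout: Tissue Factor ELISA. Cells: human primary umbilical vein endothelium. Time: 24 h after dosing. Analysis: bidirectional fit, DMSO baseline.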
SMILES,AC50,outcome
Clc1ccc(C(c2ccc(Cl)cc2)C(Cl)(Cl)Cl)cc1,27.7 µM (active),
Nc1ccc(Oc2ccc(N)cc2)cc1,,inactive
ClC1=C(Cl)[C@]2(Cl)[C@H]3[C@H]([C@@H]4C=C[C@H]3C4)[C@@]1(Cl)C2(Cl)Cl,28.5 µM (active),
CCCCCOC(=O)c1ccccc1C(=O)OCCCCC,,inactive
CC(C)(C)C(O)(CCc1ccc(Cl)cc1)Cn1cncn1 (centres undefined),,inactive
OCCOCCO,,inactive
Brc1ccc(Oc2ccccc2)cc1,,inactive
ClC1=C(Cl)C2(Cl)C3C(Cl)C=CC3C1(Cl)C2(Cl)Cl (centres undefined),26.9 µM (active),
CCC(C)c1ccc(O)cc1 (centres undefined),,inactive
c1ccc2c(c1)oc1ccccc12,,inactive
CCC12COCN1COC2,,inactive
c1ccc2c(c1)-c1cccc3cccc-2c13,0.669 µM (active),
Nc1ccc(Cl)cc1N,,inactive
O=C(Nc1ccccc1)c1ccccc1I,,inactive
CCOC(=O)[C@]1(c2ccccc2)Oc2ccccc2[C@@H]1N,20 µM (active),
CN(C)C(=O)Nc1ccc(Cl)cc1,,inactive
CCCCCCCCOC(=O)c1ccc(C(=O)OCCCCCCCC)c(C(=O)OCCCCCCCC)c1,,inactive
CN(C)c1ccc(C(=O)c2ccc(N(C)C)cc2)cc1,,inactive
Clc1ccc(C(c2ccc(Cl)cc2)C(Cl)Cl)cc1,32.2 µM (active),
Nc1ccc(Cc2ccc(N)cc2)cc1,,inactive
Cc1cccc(N)c1N,,inactive
O=P(OCCCl)(OCCCl)OCCCl,,inactive
O=Cc1ccco1,,inactive
c1ccc(NNc2ccccc2)cc1,,inactive
Oc1ccccc1Cl,,inactive
CC(C)COC(=O)c1ccccc1C(=O)OCC(C)C,12.4 µM (active),
O=[N+]([O-])c1ccc(Oc2ccc(Cl)cc2Cl)cc1,,inactive
N#CC(Br)Br,,inactive

# Read-out: not listed separately
# Assay: BSK_3C_uPAR: BioMAP Diversity Plus: 3C Assay for Urokinase-type plasminogen activator receptor (uPAR) Biomarker Activity (AID 2282998)
# Conditions: BioMAP 3C HUVEC, uPAR biomarker ELISA; actives raise or lower the signal
# How it was run: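 Dose primary human umbilical vein endothelial cells, incubate 24 h, measure cell-surface uPAR by ELISA, then fit the signal in both directions against the DMSO negative control.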
SMILES,AC50,outcome
Clc1ccc(C(c2ccc(Cl)cc2)C(Cl)(Cl)Cl)cc1,15.2 µM (active),
Nc1ccc(Oc2ccc(N)cc2)cc1,,inactive
ClC1=C(Cl)[C@]2(Cl)[C@H]3[C@H]([C@@H]4C=C[C@H]3C4)[C@@]1(Cl)C2(Cl)Cl,16.1 µM (active),
CCCCCOC(=O)c1ccccc1C(=O)OCCCCC,,inactive
CC(C)(C)C(O)(CCc1ccc(Cl)cc1)Cn1cncn1 (centres undefined),,inactive
OCCOCCO,,inactive
Brc1ccc(Oc2ccccc2)cc1,,inactive
ClC1=C(Cl)C2(Cl)C3C(Cl)C=CC3C1(Cl)C2(Cl)Cl (centres undefined),29.3 µM (active),
CCC(C)c1ccc(O)cc1 (centres undefined),,inactive
c1ccc2c(c1)oc1ccccc12,,inactive
CCC12COCN1COC2,,inactive
c1ccc2c(c1)-c1cccc3cccc-2c13,,inactive
Nc1ccc(Cl)cc1N,,inactive
O=C(Nc1ccccc1)c1ccccc1I,,inactive
CCOC(=O)[C@]1(c2ccccc2)Oc2ccccc2[C@@H]1N,20 µM (active),
CN(C)C(=O)Nc1ccc(Cl)cc1,,inactive
CCCCCCCCOC(=O)c1ccc(C(=O)OCCCCCCCC)c(C(=O)OCCCCCCCC)c1,,inactive
CN(C)c1ccc(C(=O)c2ccc(N(C)C)cc2)cc1,3.34 µM (active),
Clc1ccc(C(c2ccc(Cl)cc2)C(Cl)Cl)cc1,14.1 µM (active),
Nc1ccc(Cc2ccc(N)cc2)cc1,,inactive
Cc1cccc(N)c1N,,inactive
O=P(OCCCl)(OCCCl)OCCCl,,inactive
O=Cc1ccco1,,inactive
c1ccc(NNc2ccccc2)cc1,,inactive
Oc1ccccc1Cl,,inactive
CC(C)COC(=O)c1ccccc1C(=O)OCC(C)C,,inactive
O=[N+]([O-])c1ccc(Oc2ccc(Cl)cc2Cl)cc1,9.38 µM (active),
N#CC(Br)Br,,inactive
